In PubChem BioAssay (EPA / NIEHS) one finds outcome and AC50 data, which are given here for eight compounds.

Inconclusive results are not listed. Activity calls are given as the source filed them. Rule for the calls, unless noted: active = hit-call score of the fitted dose curve at least 0.9, where 1 is the maximum; inactive = score below 0.9.

Read-out in test [1]: CD40, CD40 (gene 958)
The experiment in a line: BSK_IMphg_CD40: BioMAP Diversity Plus: IMphg Assay for CD40 Biomarker Activity (AID 2284288). The settings on record: primary human endothelial cells with macrophages. The method, boiled down:
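ELISA read-out of cell-surface CD40 at 24 h in human venular endothelial cell/macrophage co-cultures. Activity fitted in the positive direction against DMSO; parallel SRB staining (560 nm) gauges overt cytotoxicity.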

Read-out in test [2]: TIMP metallopeptidase inhibitor 2 (TIMP2), TIMP2 (gene 7077)
The experiment in a line: BSK_hDFCGF_TIMP2: BioMAP Diversity Plus: hDFCGF Assay for TIMP metallopeptidase inhibitor 2 (TIMP2) Biomarker Activity (AID 2284289). The settings on record: primary human foreskin fibroblasts. The method, boiled down: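 Primary human foreskin fibroblasts in the hDFCGF system, dosed for 24 h; TIMP-2 level measured by ELISA, fitted in the positive direction against DMSO; cytotoxicity checked in parallel by sulforhodamine B total protein staining.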

Read-out in test [3]: Interleukin-1 alpha (IL1a), IL1A (gene 3552)
The experiment in a line: BSK_IMphg_IL1a: BioMAP Diversity Plus: IMphg Assay for Interleukin-1 alpha (IL1a) Biomarker Activity (AID 2284290). The settings on record: primary human endothelial cells with macrophages. The method, boiled down: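 IL-1α is quantified by ELISA at 24 h in the endothelial/macrophage IMphg co-culture, with gain of signal fitted relative to DMSO. Parallel SRB total-protein staining flags overt toxicity.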

Read-out in test [4]: E-selectin (Homo sapiens) (UniProt P16581)
The experiment in a line: BSK_IMphg_ESelectin: BioMAP Diversity Plus: IMphg Assay for Eselectin Biomarker Activity (AID 2284291). The settings on record: primary human endothelial cells with macrophages. The method, boiled down: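 Analysed against DMSO baseline in the positive fitting direction, this endpoint is an ELISA read of E-selectin. It comes from human venular endothelial cells co-cultured with macrophages, sampled 24 h post-dose.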

Test [5] in a line: BSK_IMphg_SRB: Viability Assessment in the BioMAP Diversity Plus: IMphg Assay (AID 2284292).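 Note: measured one day after compound addition.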 The settings on record: primary human endothelial cells with macrophages. The method, boiled down: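 SRB viability endpoint: cultures of human endothelial cells plus macrophages fixed with 10% TCA, stained with 0.1% SRB, read at 560 nm 24 h post-dosing. Only gain-of-signal fitted, relative to DMSO.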

Read-out in test [6]: Macrophage colony-stimulating factor (MCSF), CSF1 (gene 1435)
The experiment in a line: BSK_IMphg_MCSF: BioMAP Diversity Plus: IMphg Assay for Macrophage colony-stimulating factor (MCSF) Biomarker Activity (AID 2284293). The settings on record: primary human endothelial cells with macrophages. The essentials:
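M-CSF was measured by ELISA in human venular endothelial cell/macrophage co-cultures dosed for 24 hours. Sulforhodamine B staining of parallel cultures assessed cytotoxicity; data fitted against DMSO baseline.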

Read-out in test [7]: Interleukin-10 (IL10), IL10 (gene 3586)
Briefly: BSK_IMphg_IL10: BioMAP Diversity Plus: IMphg Assay for Interleukin-10 (IL10) Biomarker Activity (AID 2284294). The settings on record: primary human endothelial cells with macrophages. The method, boiled down: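 IL-10 read by ELISA after 24 h chemical exposure of primary human venular endothelial cell/macrophage cocultures, with DMSO as baseline. Parallel SRB staining (560 nm) gauged overt cytotoxicity.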

A short description of test [8]: BSK_IMphg_SRB.Mphg: Macrophage Viability Assessment in the BioMAP Diversity Plus: IMphg Assay (AID 2284295). The settings on record: primary human endothelial cells with macrophages. The essentials: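 Cytotoxicity read-out: parallel cultures fixed with 10% TCA, stained with 0.1% sulforhodamine B, read at 560 nm. System combines venular endothelium and macrophages; sampled 24 h post-dosing, fitted positively relative to DMSO control.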

Read-out in test [9]: Thrombomodulin, THBD (gene 7056)
The experiment in a line: BSK_LPS_Thrombomodulin: BioMAP Diversity Plus: LPS Assay for Thrombomodulin Biomarker Activity (AID 2284296). The settings on record: primary human HUVEC with PBMC. The essentials: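 Thrombomodulin on the surface of LPS-activated endothelial/PBMC co-cultures was quantified by ELISA at 24 hours post-dosing, with DMSO as baseline. Parallel SRB total-protein staining flagged overt cytotoxicity.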

Read-out in test [10]: CD69, CD69 (gene 969)
Briefly: BSK_LPS_CD69: BioMAP Diversity Plus: LPS Assay for CD69 Biomarker Activity (AID 2284303). The settings on record: primary human HUVEC with PBMC. The essentials:
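CD69 surface levels were read by ELISA after 24 h chemical treatment of an LPS-stimulated HUVEC plus PBMC co-culture; positive-direction fit against DMSO vehicle.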

The nature of test [11]: Tanguay_ZF_120hpf_MO24: Oregon State University Tanguay Lab 24 Hour Post-fertilization zebrafish Assay for Mortality (AID 2284389). The essentials:
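Embryo death at 24 hpf was recorded as present or absent in Tropical 5D zebrafish, dechorionated at 4 hpf and dosed statically from 6 hpf (28C, 0.64% DMSO); 5 uM trimethyltin chloride served as positive control.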

Test [12] has as its system TTR (gene 7276). Briefly: CCTE_GLTED_hTTR_0.5uM: CCTE's human Transthyretin (hTTR) Inhibition Assay, with 0.5uM TTR, Great Lakes Toxicology and Ecology Division (GLTED) Lab (AID 2284320). The essentials:
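Probe (ANSA) displacement from 0.5 uM human transthyretin was followed by fluorescence (ex 380, em 475) after a 2 h incubation with chemical. Activity was scored as signal loss and fitted positively relative to DMSO.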

A short description of test [13]: CCTE_Mundy_HCI_iCellGluta_NOG_NeuronCount: CCTE's Neurite Outgrowth Assay in iCellGluta cells for Neuron Count, Mundy Lab (AID 2284340; active = hit-call score of the fitted dose curve at least 0.9, where 1 is the maximum;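 note: cells fixed about 48 h after compound addition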). The essentials: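 Neuron count read by automated high-content imaging of Hoechst 33342 and betaIII-tubulin/Alexa Fluor-488 labelling in human iPSC glutamatergic neurons. Activity fitted relative to DMSO.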
The nature of test [14]: CCTE_Mundy_HCI_iCellGluta_NOG_NeuriteCount: CCTE's Neurite Outgrowth Assay in iCellGluta cells for Neurite Count, Mundy Lab (AID 2284342; active = hit-call score of the fitted dose curve at least 0.9, where 1 is the maximum;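 note: chemical exposure about 48 hours starting 2 hours after plating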).
Test [15] has as its system SERPINA7 (gene 6906). The experiment in a line: CCTE_GLTED_hTBG: CCTE's human Thyroxine-binding Globulin (TBG) Inhibition Assay, Great Lakes Toxicology and Ecology Division (GLTED) Lab (AID 2284343; active = hit-call score of the fitted dose curve at least 0.9, where 1 is the maximum;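 note: active chemicals lower fluorescence versus DMSO baseline by displacing probe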). The method, boiled down:
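Steps: combine TBG with chemical; incubate 2 hours so that disruptors release ANSA; record fluorescence (380 ex, 475 em). Loss of signal was fitted against DMSO controls.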

Test [16] concerns IYD (gene 389434). Briefly: CCTE_GLTED_hIYD: CCTE's human Iodotyrosine Deiodinase (xIYD) Inhibition Assay, Great Lakes Toxicology and Ecology Division (GLTED) Lab (AID 2284317; active = hit-call score of the fitted dose curve at least 0.9, where 1 is the maximum;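 note: cell-free human IYD enzyme made in baculovirus insect cells; iodide freed from monoiodotyrosine measured by cerium arsenite color change at 420 nm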). The method, boiled down:
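Iodide liberated from monoiodotyrosine by baculovirus-expressed human IYD over 3 h was determined colorimetrically (Sandell-Kolthoff, 420 nm) after Dowex separation; inhibition is loss of signal versus DMSO.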

Chain of E-selectin (Homo sapiens) (P16581 whole entry, looked up): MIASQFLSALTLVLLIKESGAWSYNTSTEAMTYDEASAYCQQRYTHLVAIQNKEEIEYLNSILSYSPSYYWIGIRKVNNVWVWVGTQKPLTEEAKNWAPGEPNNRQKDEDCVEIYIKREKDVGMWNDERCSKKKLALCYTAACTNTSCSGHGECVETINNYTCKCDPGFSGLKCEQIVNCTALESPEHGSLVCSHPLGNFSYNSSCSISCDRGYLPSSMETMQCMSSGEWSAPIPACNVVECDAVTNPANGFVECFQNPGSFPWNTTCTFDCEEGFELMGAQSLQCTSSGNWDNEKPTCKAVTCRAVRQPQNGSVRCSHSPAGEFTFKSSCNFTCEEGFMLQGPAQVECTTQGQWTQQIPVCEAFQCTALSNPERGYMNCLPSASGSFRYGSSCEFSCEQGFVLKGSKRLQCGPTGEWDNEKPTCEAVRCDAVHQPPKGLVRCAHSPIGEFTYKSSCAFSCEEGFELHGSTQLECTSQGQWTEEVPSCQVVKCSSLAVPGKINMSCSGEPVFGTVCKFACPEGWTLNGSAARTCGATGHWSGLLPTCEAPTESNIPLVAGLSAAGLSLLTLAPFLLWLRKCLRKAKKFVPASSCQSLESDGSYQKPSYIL

With `CO[Si](C)(CCC(F)(F)C(F)(F)C(F)(F)C(F)(F)C(F)(F)C(F)(F)F)OC`, the outcome in test [1], in test [2], in test [3], in test [4], in test [5] and in test [6] was inactive. In addition, the outcome in test [7], in [8], in test [9], in test [10] and in [11] was inactive.
Take `O=C(O)C(F)(F)C(F)(F)C(F)(F)OC(F)(C(F)(F)F)C(F)(F)F`: the result in [1], in [2], in test [3], in test [4], in test [5] and in test [6] was inactive. For the same compound, the result in [7], in test [8], in test [9], in [10], in test [13] and in test [14] was inactive. In addition, the call in test [11] was inactive. For the same compound, the AC50 in [12] is 0.321 µM (active).
With `FC(F)(F)C(F)(F)C(F)(F)C(F)(F)C(F)(F)C(F)(F)C(F)(F)CCI`, the outcome in [1], in [2], in test [3], in test [4], in test [5] and in test [6] was inactive. For the same compound, the result in test [7], in [8], in test [9], in test [10] and in test [11] was inactive. Also, the AC50 in [12] was 22.5 µM (active).
Regarding `OCC(O)CC(F)(F)C(F)(F)C(F)(F)C(F)(F)C(F)(F)C(F)(F)C(F)(F)C(F)(F)F` (configuration not stated), the outcome in test [1], in [2], in test [3], in test [4], in test [5] and in test [6] was inactive. For the same compound, the result in [7], in test [8], in [9], in test [10] and in [11] was inactive.
With `CCc1cc(Cc2cc(CC)c(N)c(CC)c2)cc(CC)c1N`, in [15], the AC50 was 8.5 µM (active).
With `O=C(c1ccccc1)c1ccc(O)cc1O`, in test [15], the AC50 was 9.12 µM (active).
For the compound `CCCCCCCCn1sc(Cl)c(Cl)c1=O`, in test [16], the AC50 is 100 µM (active).
Regarding `NC(=O)C(F)(F)C(F)(F)C(F)(F)F`, the outcome in test [1], in test [2], in [3], in test [4], in [5] and in test [6] was inactive. The outcome in [7], in test [8], in test [9], in test [10] and in [11] was inactive.
